Bioassay records (PubChem BioAssay)
COUP-TFII inh: NR2F2 transcriptional activity inhibitors, primary screen, cell-based, luciferase reporter, HEK293T, luminescence | HEK293T NGFI-A luciferase reporter | COUP transcription factor 2 (Homo sapiens), P24468 | inhibition, % at 8.6 µM | 370,000 compounds, 0.7% hits | AID 686940, 2013;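 active = inhibition above a per-plate cutoff, mean inhibition of test wells between control levels plus 3 SD, cut at about 38% in these data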;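 also: cells cotransfected with COUP-TFII expression vector driving the NGFI-A reporter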
Target sequence (P24468 whole entry, looked up): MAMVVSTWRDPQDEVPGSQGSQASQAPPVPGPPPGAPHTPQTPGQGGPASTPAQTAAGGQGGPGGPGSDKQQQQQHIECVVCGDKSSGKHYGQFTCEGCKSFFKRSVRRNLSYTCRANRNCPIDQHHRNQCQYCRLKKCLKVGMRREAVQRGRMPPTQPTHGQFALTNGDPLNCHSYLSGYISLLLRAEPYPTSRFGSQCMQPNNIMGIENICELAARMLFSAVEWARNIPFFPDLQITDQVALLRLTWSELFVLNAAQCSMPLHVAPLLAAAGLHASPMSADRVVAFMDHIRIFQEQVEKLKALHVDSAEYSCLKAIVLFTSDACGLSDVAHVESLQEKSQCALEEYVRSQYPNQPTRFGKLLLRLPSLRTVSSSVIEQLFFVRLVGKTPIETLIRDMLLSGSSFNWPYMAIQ
NCOA3 inh: SRC3 coactivator transcriptional activity inhibitors, primary screen, cell-based, luminescence; Nuclear receptor coactivator 3 (Homo sapiens), Q9Y6Q9; HEK293 GAL4-SRC3 luciferase reporter; inhibition, % at 3.6 µM; 360,000 compounds, 0.17% hits;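 active = inhibition above a per-campaign cutoff, the mean of all compounds plus 3 SD, cut at about 60% in these data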;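 also: higher means less SRC3-driven luciferase light from the GAL4 reporter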
GalR3 antagonist: GalR3 antagonists in HEK293 cells, primary screen, cell-based, fluorescence readout | Galanin receptor type 3 (Homo sapiens), O60755 | HEK293 GalR3-CNG cAMP membrane potential fluorescence; galR3 body fused to GalR1 C-terminus | inhibition, % at 3 µM | 360,000 compounds, 0.44% hits;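 active = inhibition above the screen-wide average plus 3 SD, cut at about 13% in these data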;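 also: forskolin and galanin both at EC90 stimulate the cells; cAMP rise reported by CNG channel membrane potential dye signal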
SRC1 inh: SRC1 coactivator transcriptional activity inhibitors, primary screen, cell-based, luminescence. 360,000 compounds, 0.12% hits. HEK293 GAL4-SRC1 luciferase reporter. inhibition, % at 3.6 µM;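 active = inhibition above the campaign mean plus 3 SD, with each screening campaign given its own cutoff, cut at about 60% in these data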
SRC2 inh: inhibition of GAL4-SRC2 driven luciferase reporter, primary screen, SRC2 inhibitor project, cell-based, luminescence; Nuclear receptor coactivator 2 (Homo sapiens), Q15596; HEK293 GAL4-SRC2 luciferase reporter; AID 651957, 2012; 370,000 compounds, 0.17% hits; inhibition, % at 9 µM;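 active = inhibition above the mean inhibition of all tested compounds plus 3 SD, set per campaign, cut at about 52% in these data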
NR5A2 inv ag: LRH-1 (NR5A2) inverse agonists, primary screen, cell-based, luminescence, HEK293T, StAR-luciferase reporter | Nuclear receptor subfamily 5 group A member 2 (Homo sapiens), O00482 | LRH-1 transfected, 24 h | inhibition, % at 3.6 µM | 360,000 compounds, 0.13% hits | AID 602396, 2012;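 active = inhibition above the mean inhibition of all tested compounds plus 3 SD, cut at about 73% in these data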
VP16 Luc counter: Gal4-VP16 luciferase reporter inhibitors, counter-screen for COUP-TFII antagonist project, cell-based, luminescence, HEK293; shares compounds with COUP-TFII inh; inhibition, % at 8.5 µM; 2,500 compounds, 25% hits; AID 687007, 2013; in the data active = inhibition above about 13%
COUP-TFII conf: NR2F2 transcriptional activity inhibitors, confirmation, cell-based, luciferase reporter, HEK293, triplicate | shares compounds with COUP-TFII inh | HEK293 NGFI-A luciferase reporter, luminescence | inhibition, % at 8.5 µM | 2,500 compounds, 45% hits | AID 687008, 2013;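 active = mean inhibition over three repeats above a set limit taken from the earlier primary screen, cut at about 38% in these data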
Each line names hits and unclear results; the compound was inactive in the other large screens (follow-up assays come after a bar, where shown). Only some compounds are listed: those with a hit (about 1.1% of all), similar ones and a draw of the others.

COc1ccc(CC2CCN(c3ncnc4sccc34)CC2)cc1	COUP-TFII inh 68 (no result: NCOA3 inh, GalR3 antagonist, SRC1 inh, SRC2 inh, NR5A2 inv ag) | VP16 Luc counter inactive | COUP-TFII conf 59
c1ccc(-c2nc(N3CCCCCC3)c3ccccc3n2)nc1	COUP-TFII inh 38.3, NR5A2 inv ag 94.2 | VP16 Luc counter inactive | COUP-TFII conf inactive
CCN(CC)S(=O)(=O)c1cc(C(=O)Nc2ccncc2)ccc1Cl	COUP-TFII inh 64 | VP16 Luc counter inactive | COUP-TFII conf inactive
O=C(CCc1ccccc1)Nc1ccccc1[N+](=O)[O-]	none
Cc1ccc(NC(=O)c2ccccc2NS(=O)(=O)c2ccc(F)cc2)cc1S(=O)(=O)N1CCCCC1	COUP-TFII inh 38 | VP16 Luc counter inactive | COUP-TFII conf inactive
Brc1ccc(OCCN2CCOCC2)cc1	none
Cc1ccc(Cl)cc1S(=O)(=O)N1CCC(C(=O)NC2CCN(Cc3ccccc3)CC2)CC1	COUP-TFII inh 38 | VP16 Luc counter inactive | COUP-TFII conf 44
CN(Cc1ccccc1)C(=O)OCc1cn(Cc2c(F)cccc2F)nn1	none (no result: NCOA3 inh, GalR3 antagonist, SRC1 inh, NR5A2 inv ag)
C[C@@H]1[C@@H](c2ccccc2)c2cc3ccccc3nc2-c2nc3ccccc3cc2[C@@H]1C(=O)N1CCCC1	none (no result: NCOA3 inh, GalR3 antagonist, SRC1 inh, NR5A2 inv ag)
C#CCN(CC=C)Cc1ccc(OC)cc1OC	none (no result: NCOA3 inh, GalR3 antagonist, SRC1 inh, NR5A2 inv ag)
COC(=O)c1ccccc1NS(C)(=O)=O	COUP-TFII inh 103 | VP16 Luc counter inactive | COUP-TFII conf inactive
CS(=O)(=O)N(CCC#N)Cc1ccc(/C=C2\C(=O)Nc3ccccc32)o1	COUP-TFII inh 37.5 | VP16 Luc counter inactive | COUP-TFII conf inactive
CCNC(=O)C1(C)CCCN1C(=O)c1cnc2ccccc2n1 (stereo unspecified)	none
O=C(NCCc1cccc(Cl)c1)c1ccc(OC2CCN(Cc3ccccn3)CC2)cc1	COUP-TFII inh 61 | VP16 Luc counter inactive | COUP-TFII conf 40
Cc1ccc(SCc2[nH]nc3c2C(c2cccnc2)C(C#N)=C(N)O3)cc1 (stereo unspecified)	none
C[C@H]1O[C@@H](n2c3ccc(Cl)cc3c3ccc4c5cc(Cl)ccc5[nH]c4c32)[C@H](O)[C@H](O)[C@H]1O	none (no result: NCOA3 inh, GalR3 antagonist, SRC1 inh, NR5A2 inv ag)
COc1ccc2nc(NC(=O)C3CCN(S(=O)(=O)c4cccs4)CC3)sc2c1	COUP-TFII inh 47.7 | VP16 Luc counter inactive | COUP-TFII conf inactive
Cc1ccccc1CN[C@@H]1CC[C@@]23CCCN2C(=O)CCC[C@H]3C1	none (no result: NCOA3 inh, GalR3 antagonist, SRC1 inh, SRC2 inh, NR5A2 inv ag)
CCOC(=O)[C@]12CCC=C1N(Cc1ccco1)C(=O)[C@H](CC(=O)NCc1ccc(OC)c(OC)c1)C2	none (no result: NCOA3 inh, SRC1 inh)
COC(=O)c1cc2c(c3c4cc(OC)ccc4n(S(=O)(=O)c4ccc(OC)cc4)c13)C(=O)N(Cc1ccco1)C2	none (no result: NCOA3 inh, SRC1 inh, NR5A2 inv ag)
CS(=O)(=O)c1ccc(NC(=O)c2cccc(S(=O)(=O)N3CCN(Cc4ccccc4)CC3)c2)cc1	COUP-TFII inh 41 | VP16 Luc counter inactive | COUP-TFII conf inactive
CC1=CC(=O)C(C(C)C)=C/C1=N\OS(=O)(=O)c1ccccc1	COUP-TFII inh 81.9 (no result: NCOA3 inh, GalR3 antagonist, SRC1 inh, SRC2 inh, NR5A2 inv ag) | VP16 Luc counter inactive | COUP-TFII conf inactive
C=CC[n+]1c(-c2ccc(Cl)cc2Cl)csc1Nc1c(C)n(C)n(-c2ccccc2)c1=O	COUP-TFII inh 45.7 | VP16 Luc counter inactive | COUP-TFII conf 40.5
COc1ccc(-c2nnc(SCC(=O)N/N=C(\C)c3ccc(-c4ccccc4)cc3)n2-c2ccc(C)cc2)cc1	none (no result: NCOA3 inh, GalR3 antagonist, SRC1 inh, NR5A2 inv ag)
O=C(/C=C/c1ccc([N+](=O)[O-])cc1)c1ccccc(=O)c1O	COUP-TFII inh 42.8 | VP16 Luc counter inactive | COUP-TFII conf 59.3
